Data reported in PubChem BioAssay (NCATS).
Results filed as inconclusive are left out. The source made the active and inactive calls. Unless noted, no rule for the calls is given here.

Legend:
[1] = qHTS profiling of the MIPE4 collection as inhibitors of Plasmodium falciparum (3D7) proliferation (AID 743344);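 also: scaled between DMSO vehicle wells and 0.29 µM artemisinin as full inhibition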; conditions: P. falciparum 3D7 in erythrocytes, SYBR Green DNA fluorescence, 72 h; at 5.51 µM (top of the series) unless noted
In short: (§1)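 Erythrocytes infected with P. falciparum (0.3% parasitemia, 2.5% hematocrit) incubated with compounds 72 h at 37 C, 5% CO2. Lysis with saponin/Triton buffer containing SYBR Green I, overnight at room temperature in the dark; DNA fluorescence (485/535 nm) normalised to 0.29 uM artemisinin and DMSO.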

[2] = qHTS profiling of the MIPE4 collection as inhibitors of Plasmodium falciparum (DD2) proliferation (AID 743345); conditions: P. falciparum Dd2 in erythrocytes, SYBR Green DNA, 72 h; at 5.51 µM (top of the series) unless noted
In short: as §1

[3] = qHTS profiling of the MIPE4 collection as inhibitors of Plasmodium falciparum (DD2) proliferation (Rep 2) (AID 743346); conditions: P. falciparum Dd2 in erythrocytes, SYBR Green DNA, 72 h; at 5.51 µM (top of the series) unless noted
Description: (§2) Plasmodium falciparum is a virulent malarial parasite that kills 1-2 million people worldwide each year. Transmitted by mosquitoes, the sporozoite form of the parasite enters the blood stream to infect hepatocytes, where they become merozoites that infect red blood cells (erythrocytes). Within erythrocytes, merozoites begin a […] cycle of growth and division, after which the parasite is released to infect new red blood cells. Gametocytes, which form within erythrocytes as well, circulate in the bloodstream and are ingested by the mosquito, thereby completing the life cycle. To profile malarial isolates for differential chemical responses and to identify inhibitors of malarial growth, an assay that measures P. falciparum growth and replication within erythrocytes was employed. This assay uses a DNA binding fluorescent dye (SYBR Green) to detect parasite DNA following cell lysis. Because mature erythrocytes lack DNA, only Plasmodium-derived DNA is detected.
(§3) The SYBR Green viability assay was adapted from a method described previously (Plouffe et al., 2008). For screening 3 ul culture medium was dispensed into 1536 well black clear bottom plates (Aurora Biotechnologies) using a Multidrop Combi (Thermo Fisher Scientific Inc.), 23 nL compounds in DMSO were added by a pin tool (Kalypsys), and 5 ul of erythrocytes infected with P. falciparum (0.3% parasitemia, 2.5% hematocrit final concentration) were added. The plates were incubated at 37 C in a humidified incubator in 5% CO2 for 72 h, and 2 ul lysis buffer (20 mM Tris HCl, 10 mM EDTA, 0.16% saponin, 1.6% triton X, 10X SYBR Green I supplied as 10,000X […] by Invitrogen) was added to each well. […] The following morning, fluorescence intensity at 485(14) nm excitation and 535(25) nm emission wavelengths was measured on an EnVision (Perkin Elmer) plate reader. Plate reads were normalized relative to the control inhibitor (0.29 uM artemisinin) and vehicle (DMSO) wells present on each plate and then corrected by an algorithm using vehicle-only control plates at the beginning and end of the compound plate stack.

[4] = qHTS profiling of the MIPE4 collection as inhibitors of Plasmodium falciparum (HB3) proliferation (AID 743347);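 also: plate controls were DMSO vehicle wells for no effect and artemisinin wells for full effect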; conditions: P. falciparum HB3 in erythrocytes, SYBR Green DNA, 72 h; at 5.51 µM (top of the series) unless noted
Description: as §2, §3

[5] = target: Glutathione peroxidase 1 (Homo sapiens) (UniProt P07203); test: Primary qHTS Assay for Inhibitors of Recombinant Selenoprotein Glutathione Peroxidase 1 (GPX1) (AID 1845191; active = well fitted inhibition curve with a large enough effect; also: % is scaled to controls: 0 for no effect and ±100 for the full control effect; nearly all actives have a fitted effect of over 65% in size); conditions: recombinant GPX1, GR-coupled NADPH fluorescence, 15 min; series mostly up to 48.8 µM
In short: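 Recombinant GPX1 (10 nM final) was preincubated with compound for 30 min at room temperature, then reacted with 1 mM GSH, 0.5 mM CHP, 0.5 mM NADPH and 100 nM glutathione reductase; NADPH fluorescence (340/450 nm) was read at 0 and 15 min.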

[6] = target: Phospholipid hydroperoxide glutathione peroxidase GPX4 (Homo sapiens) (UniProt P36969); test: Primary qHTS Assay for Inhibitors of Recombinant Selenoprotein Glutathione Peroxidase 4 (GPX4) (AID 1845192; active = well fitted inhibition curve with a large enough effect; also: nearly all actives have a fitted effect of over 65% in size); conditions: recombinant GPX4, GR-coupled NADPH fluorescence, 15 min; series mostly up to 50 µM
In short: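 GR-coupled readout: 100 nM GR, 1 mM GSH, 0.5 mM NADPH; NADPH fluorescence (ex 340/em 450 nm) read at t=0 and after 15 min RT. GPX4 200 nM, preincubated 30 min with compound; substrate 0.5 mM CHP.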

Sequence of Glutathione peroxidase 1 (Homo sapiens) (P07203 whole entry, looked up): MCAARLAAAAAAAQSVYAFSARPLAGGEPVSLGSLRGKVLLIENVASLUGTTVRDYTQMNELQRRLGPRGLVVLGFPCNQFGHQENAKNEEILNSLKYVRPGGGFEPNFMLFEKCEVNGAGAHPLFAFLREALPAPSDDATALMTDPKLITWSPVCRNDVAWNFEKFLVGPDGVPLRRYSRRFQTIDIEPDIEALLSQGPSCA
Sequence of Phospholipid hydroperoxide glutathione peroxidase GPX4 (Homo sapiens) (P36969 whole entry, looked up): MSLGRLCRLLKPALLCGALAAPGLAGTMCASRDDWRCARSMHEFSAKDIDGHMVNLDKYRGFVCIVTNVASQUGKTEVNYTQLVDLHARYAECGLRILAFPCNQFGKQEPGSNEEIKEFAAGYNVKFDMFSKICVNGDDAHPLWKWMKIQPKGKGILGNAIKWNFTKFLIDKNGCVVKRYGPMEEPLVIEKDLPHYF

NC[C@@H]1O[C@H](O[C@H]2[C@H](O)[C@H](O[C@H]3[C@@H](O)[C@H](N)C[C@H](N)[C@H]3O[C@H]3O[C@H](CN)[C@H](O)[C@H](O)[C@H]3N)O[C@@H]2CO)[C@@H](N)[C@@H](O)[C@@H]1O
parasite growth, % of DMSO control [1]: 98.8% | parasite growth remaining, % of DMSO control (lower = more inhibition) [2]: 101% | parasite growth, % of control (lower = inhibition) [3]: 77.1% | growth, % of control [4]: 77.3% | activity, negative = inhibition [5]: -26.7% [at 4.49 µM] (inactive)

CCC(=O)O[C@@H]1CC(=O)O[C@H](C)C/C=C/C=C/[C@@H](O)[C@H](C)C[C@H](CC=O)[C@H](OC2O[C@H](C)[C@@H](O[C@H]3C[C@@](C)(O)[C@@H](OC(=O)CC)[C@H](C)O3)[C@H](N(C)C)[C@H]2O)[C@H]1OC (some centres not stated)
outcome [5]: inactive | outcome [6]: inactive
